Compound activity (PubChem BioAssay)
The list is not random: actives were taken first. Their share in the collection is about 0.5%.
Menin MLL FP FL: qHTS Assay for Inhibitors Targeting the Menin-MLL Interaction in MLL Related Leukemias: Competition With Fluorescein Labeled MLL-derived Peptide. Fluorescence polarization, fluorescein-MLL peptide displacement from menin. FP activity change, % at 61.4 µM. 290,000 tested, under 10 active. AID 1766, 2009; active = well fitted curve in the direction sought with a large enough effect in the polarisation, not every such curve was filed as active; inconclusive = small, poorly fitted or top-dose-only effect, or effect the other way, or a change in a side signal; inactive = no such curve, though single readings can be large or run the other way; the % refers to the polarisation; also: % of control where 0% means no effect
Menin-MLL TR inh: qHTS Assay for Inhibitors Targeting the Menin-MLL Interaction in MLL Related Leukemias: Competition With Texas Red Labeled MLL-derived Mutant Peptide | O00255 | Menin + Texas Red MLL mutant peptide, fluorescence polarization | Potency, µM (doses to about 61.6 µM), for the others: top-dose FP activity change, negative = inhibition, hits mostly inhibitors | actives 0.23% (n = 270,000) | AID 1768, 2009; active = well fitted inhibition curve with a large enough effect in the polarisation, with a control signal flat, not every such curve was filed as active; inconclusive = small, poorly fitted or top-dose-only effect, or effect the other way, or a change in a side signal; inactive = no such curve, though single readings can be large or run the other way; the % refers to the polarisation; also: potency is read from the fitted curve at half-maximal effect; % of control where 0% means no effect
TRb SRC2 PPI: qHTS for Inhibitors of the Interaction of Thyroid Hormone Receptor and Steroid Receptor Coregulator 2; actives 0.065% (n = 280,000); TRbeta-SRC2 peptide binding, fluorescence polarization; receptor liganded with 1 µM T3; AID 1469, 2008; Thyroid hormone receptor beta (Homo sapiens), P10828; Potency, µM (series often up to 106 µM), without a hit: at the highest dose activity change, negative = inhibition, hits mostly inhibitors;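 also: potency is read from the fitted curve at half-maximal effect; plate controls were bound peptide for no effect and peptide without receptor for full effect; nearly all actives have a fitted effect of over 50% in size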
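TRb LBD 0.6 uM + Texas Red SRC2 peptide 20 nM, 1 uM T3, Tris buffer w/ 5% DMSO; compound pinned, 5 h RT; FP read ex 555/em 632; normalized to unbound and bound controls.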
RGS12 GoLoco inh: qHTS Assay for Inhibitors of RGS12 GoLoco Motif Activity (Red Fluorophore); Gai1:RGS12 GoLoco peptide FP, rhodamine, 10 min; actives 0.44% (n = 230,000); Potency, µM (doses to about 61.6 µM), for inactives: at the highest dose activity, negative = inhibition, usual class: inhibitors; active = well fitted inhibition curve with a large enough effect, not every such curve was filed as active; inactive = no such curve, though single readings can be large or run the other way; also: potency is read from the fitted curve at half-maximal effect; % is scaled to controls: 0 for no effect and ±100 for the full control effect; nearly all actives have a fitted effect of over 30% in size
TR SRC2 fluor cs: Total Fluorescence Counterscreen for Inhibitors of the Interaction of Thyroid Hormone Receptor and Steroid Receptor Coregulator 2; TRb/SRC2 Texas Red total fluorescence interference; Potency, µM (titrated, usually from 106 µM), for the others: at the top dose fluorescence change, negative = quenching; actives 0.29% (n = 280,000); AID 1479, 2009; active = well fitted curve in either direction with a large enough effect; inconclusive = small, poorly fitted or top-dose-only effect; also: potency is read from the fitted curve at half-maximal effect; % is scaled to controls: 0 for no effect and ±100 for the full control effect
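Flags fluorescent or light-absorbing compounds by total fluorescence, S + 2P, at 555 nm excitation and 632 nm emission. Mixture: 20 nM Texas Red SRC2 peptide, 0.6 uM human TRb LBD, 1 uM T3, 5% DMSO; compound exposure 5 h at ambient temperature.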
MLL CXXC-DNA inh: qHTS Fluorescence Polarization Assay for Inhibitors of MLL CXXC domain - DNA interaction | MLL-CXXC / FITC-HOXA9 DNA fluorescence polarization | Potency, µM (highest dose often 115 µM), for inactives: at the top dose activity change, negative = inhibition, usual class: inhibitors | actives 0.037% (n = 290,000) | AID 2662, 2010; active = well fitted inhibition curve with a large enough effect in the polarisation, with a control signal flat, not every such curve was filed as active; inconclusive = small, poorly fitted or top-dose-only effect, or effect the other way, or a change in a side signal; inactive = no such curve, though single readings can be large or run the other way; the % refers to the polarisation; also: potency is read from the fitted curve at half-maximal effect
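Fluorescence polarization: 7 uM MLL-CXXC (stock) preincubated 5 min with compounds, then 50 nM fluorescein-HOX-A9 DNA (stock) added; 30 min ambient. Buffer 50 mM Tris-HCl pH 7.5, 50 mM NaCl, 1 mM DTT, 0.05% BSA.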
MLL CXXC Fl: qHTS Fluorescence Polarization (FP) Assay for Inhibitors of MLL CXXC domain - DNA interaction: Fluorescein FP; Potency, µM (titrated, usually from 345 µM), inactives show at the highest dose activity change, negative = inhibition, hits mostly inhibitors; shares compounds with MLL CXXC-DNA inh; actives 70% (n = 200); AID 624160, 2012; MLL CXXC-DNA binding, fluorescein FP; also: potency is read from the fitted curve at half-maximal effect; nearly all actives have a fitted effect of over 80% in size
MLL CXXC TxRed: qHTS Fluorescence Polarization (FP) Assay for Inhibitors of MLL CXXC domain - DNA interaction: Texas Red FP | shares compounds with MLL CXXC-DNA inh | MLL CXXC-DNA binding, Texas Red fluorescence polarization | Potency, µM (titrated, usually from 345 µM), inactives show top-dose activity change, negative = inhibition, hits mostly inhibitors | actives 40% (n = 200); also: potency is read from the fitted curve at half-maximal effect; % is scaled to controls: 0 for no effect and ±100 for the full control effect; nearly all actives have a fitted effect of over 75% in size
MLL CXXC HTRF: qHTS Fluorescence Polarization (FP) Assay for Inhibitors of MLL CXXC domain - DNA interaction: HTRF Assay; Potency, µM (titrated, usually from 172 µM), without a hit: top-dose activity change, negative = inhibition, hits mostly inhibitors; actives 30% (n = 210); AID 624162, 2012; shares compounds with MLL CXXC-DNA inh; MLL CXXC-DNA binding, HTRF, biochemical; also: % is scaled to controls: 0 for no effect and ±100 for the full control effect; nearly all actives have a fitted effect of over 80% in size
* = called active by the depositor; ? = inconclusive; / = no result given; [ ] = remark or other dose. Unless noted, calls follow the shape of the dose curve; as a rule, active = well fitted curve in the direction sought with a large enough effect; inconclusive = small, poorly fitted or top-dose-only effect, or another doubt; inactive = no such curve, though single readings can be large; an effect the other way counts as inactive or inconclusive.

SMILES	Menin MLL FP FL	Menin-MLL TR inh	TRb SRC2 PPI	RGS12 GoLoco inh	TR SRC2 fluor cs	MLL CXXC-DNA inh	MLL CXXC Fl	MLL CXXC TxRed	MLL CXXC HTRF
CC/C(=N\OC/C=C/Cl)C1=C(O)CC(C2CCOCC2)CC1=O (configuration not stated)	/	/	0%[201 µM]	/	2%[201 µM]	/	/	/	/
C[C@@H]1O[C@H](C[N+](C)(C)C)C[C@H]1O	1	-5%	5%	8%	1%	-4%	/	/	/
CC(C)N1C(=O)/C(=C/C=C/c2ccco2)C(=O)N(Cc2ccco2)C1=O	?	30%	19%	174%	-7%	-7%	/	/	/
CN1C(=O)C(=Cc2ccccc2OCc2ccc(C(=O)O)cc2)C(=O)N(C)C1=O	-3	17%	-4%	-28%	1%	20µM*	?	142µM*	61µM*
O=C1C(Cl)=C(Cl)C(=O)c2ccccc21	/	/	-8%[201 µM]	/	-9%[201 µM]	/	/	/	/
